Screening data: PubChem BioAssay, The Scripps Research Institute Molecular Screening Center
DAX1 inh-1 – inhibitors of DAX1 repression of SF-1 activated StAR promoter; HEK293T StAR-luciferase reporter, SF-1/DAX-1 repression relief; inhibition, % at 6.8 µM; 370,000 compounds, 1.1% hits; AID 652010;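 active means inhibition above the mean over all tested compounds plus 3 SD, cut at about 3.6% in these data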;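 further: 0% = DAX-1 cells with DMSO and 100% = cells lacking DAX-1 with DMSO; higher inhibition means more luminescence from relief of DAX-1 repression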
hgDAF12 agonist – agonists of H. glycines DAF-12 nuclear receptor. HEK293 GAL4-hgDAF12 UAS-luciferase reporter, agonist luminescence; normalized to butyrate control. activation, % at 6.8 µM. 370,000 compounds, 1.8% hits;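 active means activation above a cutoff set at the mean of all screened compounds plus 3 SD, cut at about 10% in these data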;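 further: 0% = DMSO wells and 100% = sodium butyrate wells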
ssDAF-12 act – activates DAF-12 receptor from parasite S. stercoralis. activation, % at 6.8 µM. 370,000 compounds, 1% hits. HEK293 ssDAF-12/GRIP1 lit1-tk-luc reporter, luminescence; % of 3 µM dafachronic acid response;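 active means activation above the mean over all tested compounds plus 3 SD, cut at about 0.9% in these data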;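 further: 0% = DMSO-only wells and 100% = 3 µM delta7-dafachronic acid wells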
FXN GAA850 act – frataxin GAA850 promoter activation; HEK293 lucGAA850 FXN promoter luciferase reporter, 24 h; percent of 10 µM SAHA response; activation, % at 6 µM; 360,000 compounds, 0.56% hits; AID 540364;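 active means activation above the average of all compounds screened plus 3 SD, cutoff fixed separately per campaign, cut at about 7.5% in these data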;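 further: 0% = DMSO wells and 100% = 10 µM SAHA wells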
DAX1 inh-2 – NR0B1 (DAX1) inhibition. HEK293 Gal4-DAX1 luciferase reporter, luminescence. inhibition, % at 6.75 µM. 340,000 compounds, 0.99% hits. P51843;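 active means inhibition above the mean over all tested compounds plus 3 SD, cut at about 4.2% in these data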;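 further: 0% = DAX1-transfected cells with DMSO and 100% = empty-vector control cells with DMSO; inhibition shows as a rise in luminescence from relieved DAX1 repression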
Target sequence (P51843 207-470 limits assumed): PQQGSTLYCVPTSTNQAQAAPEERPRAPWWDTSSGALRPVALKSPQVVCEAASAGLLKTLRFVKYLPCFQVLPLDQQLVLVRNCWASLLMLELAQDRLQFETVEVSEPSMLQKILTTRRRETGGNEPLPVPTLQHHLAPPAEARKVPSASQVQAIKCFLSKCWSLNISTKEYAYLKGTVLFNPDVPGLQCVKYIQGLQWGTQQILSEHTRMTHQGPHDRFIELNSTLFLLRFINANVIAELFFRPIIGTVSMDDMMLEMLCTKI
hcDAF12 agonist – H. contortus DAF-12 activation, primary screen; activation, % at 6.8 µM; 370,000 compounds, 1.4% hits; HEK293 hcDAF-12 lit1-tk-luc reporter, luminescence; 0% DMSO, 100% Δ7-dafachronic acid;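 active means activation above the mean of all tested compounds plus 3 SD, cut at about 5.5% in these data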;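 further: 100% = response to 3 µM Δ7-dafachronic acid high control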
GAA30 counter – GAA30 FXN promoter activation counter-screen | shares compounds with FXN GAA850 act | HEK293 lucGAA30 FXN promoter luciferase, 24 h; DMSO = 0%, 5 µM ipriflavone = 100% | activation, % at 6 µM | 1,900 compounds, 66% hits | AID 588350;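 active means mean activation above the mean of solvent-only control wells plus 3 SD, cut at about 22% in these data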;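 further: counterscreen of GAA850 promoter hits where activity marks nonselective or luminescence artifacts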
GAA850 confirm – GAA850 FXN promoter activation confirmation; activation, % at 6 µM; shares compounds with FXN GAA850 act; HEK293 lucGAA850 FXN promoter luciferase reporter, 24 h; 100% = activation by SAHA; 1,900 compounds, 86% hits; AID 588351;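 active means mean activation above a set limit taken from the primary screen, cut at about 8% in these data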;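 further: 0% = DMSO wells and 100% = 10 µM SAHA wells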
DAX1 conf – confirmation of human DAX1 (NR0B1) inhibitors | shares compounds with DAX1 inh-1 | HEK293T StAR-promoter luciferase reporter, SF-1/DAX-1 repression | inhibition, % at 6.8 µM | 2,400 compounds, 87% hits;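 active means inhibition above the average of every tested compound plus 3 SD, cut at about 3.8% in these data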;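 further: 0% = DAX-1 cells with DMSO and 100% = no DAX-1 control cells with DMSO; active compounds raise luminescence by relieving repression of the StAR reporter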
Target sequence (P51843 whole entry, looked up): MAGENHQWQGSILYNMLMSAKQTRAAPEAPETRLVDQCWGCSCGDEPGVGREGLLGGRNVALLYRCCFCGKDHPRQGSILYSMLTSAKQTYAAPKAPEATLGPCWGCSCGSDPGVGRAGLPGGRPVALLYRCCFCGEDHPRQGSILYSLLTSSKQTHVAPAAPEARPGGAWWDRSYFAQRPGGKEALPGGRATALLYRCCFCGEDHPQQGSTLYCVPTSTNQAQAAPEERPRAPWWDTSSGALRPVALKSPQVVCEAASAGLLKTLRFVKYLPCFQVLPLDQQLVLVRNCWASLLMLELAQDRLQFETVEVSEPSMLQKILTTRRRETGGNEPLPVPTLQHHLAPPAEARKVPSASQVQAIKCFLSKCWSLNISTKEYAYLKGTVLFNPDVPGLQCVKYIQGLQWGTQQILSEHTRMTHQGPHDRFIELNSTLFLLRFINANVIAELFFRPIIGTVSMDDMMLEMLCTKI
SF1 mutant ctr – counter-screen for DAX1 inhibitors: nonselective inhibitors with SF-1 AF2 mutant; shares compounds with DAX1 inh-1; HEK293 StAR-luciferase, luminescence; inhibition, % at 6.8 µM; 2,400 compounds, 78% hits;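 active means inhibition above the mean of all tested compounds plus 3 SD, cut at about 3% in these data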;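 further: 0% = DAX-1 transfected cells with DMSO and 100% = cells without DAX-1 with DMSO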
Starred values were filed as active, the others as inactive. In the library only some 4.5% were active in any assay of this set; here they are far more common.

How did Nc1ccc(O)c([N+](=O)[O-])c1 do in these assays?
DAX1 inh-1: 0.5; hgDAF12 agonist: -1.6; ssDAF-12 act: -0.7; FXN GAA850 act: 1.0; DAX1 inh-2: -0.4; hcDAF12 agonist: 0.3

What do the screens show for `Cc1cnc(NC(=O)Nc2ccc(Cl)cc2)s1`?
DAX1 inh-1: 6.0*; hgDAF12 agonist: 8.2; ssDAF-12 act: 0.0; FXN GAA850 act: 8.2*; DAX1 inh-2: 3.7; hcDAF12 agonist: 5.8*; GAA30 counter: 73.6*; GAA850 confirm: 45.5*; DAX1 conf: 14.4*; SF1 mutant ctr: 6.8*

Results for CN1C(=O)c2cc(NC(=O)Nc3ccccc3F)ccc2OC[C@H]2O[C@@H](CC(=O)NCc3ccc(-c4ccccc4)cc3)CC[C@@H]21 ?
DAX1 inh-1: -0.3; hgDAF12 agonist: 0.2; ssDAF-12 act: -1.7; hcDAF12 agonist: -0.3

What do the screens show for `Cc1cccc2nc(COc3ccc4ccccc4c3Br)cn12`?
DAX1 inh-1: 4.8*; hgDAF12 agonist: 10.1; ssDAF-12 act: 0.3; FXN GAA850 act: 11.9*; DAX1 inh-2: 6.5*; hcDAF12 agonist: 6.0*; GAA30 counter: 133.6*; GAA850 confirm: 48.0*; DAX1 conf: 11.9*; SF1 mutant ctr: 7.3*

What do the screens show for `C=CCN(C(=O)c1oc2c(Cl)cc(C)cc2c1C)C1CCS(=O)(=O)C1` (stereo unspecified)?
DAX1 inh-1: 5.2*; hgDAF12 agonist: 6.0; ssDAF-12 act: 0.4; FXN GAA850 act: 8.1*; DAX1 inh-2: 1.3; hcDAF12 agonist: 0.6; GAA30 counter: 102.3*; GAA850 confirm: 40.4*; DAX1 conf: 6.1*; SF1 mutant ctr: 4.0*

What do the screens show for `Cn1cnc2cc(NC(=O)c3ccc(Cl)cc3)ccc21`?
DAX1 inh-1: 6.6*; hgDAF12 agonist: 11.7*; ssDAF-12 act: -0.5; FXN GAA850 act: 9.3*; DAX1 inh-2: 1.1; hcDAF12 agonist: 2.4; GAA30 counter: 95.3*; GAA850 confirm: 42.2*; DAX1 conf: 13.5*; SF1 mutant ctr: 6.4*

Results for COC(=O)[C@@]12CCCCC3=C1N(CCC3)C(=O)[C@H]2CC(=O)N1CCC(c2ccccc2)CC1 ?
DAX1 inh-1: -0.8; hgDAF12 agonist: 0.4; ssDAF-12 act: -1.8; hcDAF12 agonist: -0.7

What do the screens show for `CC[C@@]1(C(=O)OC)N[C@H](CN(C)C(=O)Nc2ccc(C(F)(F)F)cc2)[C@@H]2C(=O)N(Cc3ccccc3)C(=O)[C@@H]21`?
DAX1 inh-1: 5.3*; hgDAF12 agonist: 1.6; ssDAF-12 act: 2.5*; FXN GAA850 act: 8.9*; DAX1 inh-2: -0.9; hcDAF12 agonist: 0.4; GAA30 counter: 26.9*; GAA850 confirm: 11.3*; DAX1 conf: 0.7; SF1 mutant ctr: 0.5

What do the screens show for `COc1ccc(-c2nc3cc(C)c(Br)c(C)n3c2CC2CCCCC2)cc1OC`?
DAX1 inh-1: 2.0; hgDAF12 agonist: -0.2; ssDAF-12 act: 0.7; hcDAF12 agonist: 0.5

Results for O=C(CCS(=O)(=O)c1ccccc1)N(CCCN1CCOCC1)c1nc2ccc(F)cc2s1 ?
DAX1 inh-1: 6.7*; hgDAF12 agonist: 9.1; ssDAF-12 act: -0.5; FXN GAA850 act: 14.6*; DAX1 inh-2: 0.2; hcDAF12 agonist: 1.1; GAA30 counter: 105.2*; GAA850 confirm: 65.8*; DAX1 conf: 5.5*; SF1 mutant ctr: 2.2

What do the screens show for `Cc1cccc(C(=O)Nc2nc3ccc(S(C)(=O)=O)cc3s2)c1`?
DAX1 inh-1: 0.5; hgDAF12 agonist: 8.6; ssDAF-12 act: 0.0; FXN GAA850 act: 5.3; DAX1 inh-2: 2.7; hcDAF12 agonist: 0.6

How did O=C(OCC#CCSc1nnc(-c2cccc3ccccc23)o1)c1cccc(C(F)(F)F)c1 do in these assays?
hgDAF12 agonist: -0.1; ssDAF-12 act: -2.1; hcDAF12 agonist: -1.3

Results for Cc1ccc(NC(=O)COc2ccc3oc4c(c3c2)CCCC4)nc1 ?
DAX1 inh-1: -1.0; hgDAF12 agonist: 1.1; ssDAF-12 act: -1.2; FXN GAA850 act: -1.2; DAX1 inh-2: -0.7; hcDAF12 agonist: -1.7

How did COc1ccc(OC)c(N(CC(=O)Nc2ccc(NC(C)=O)cc2)S(C)(=O)=O)c1 do in these assays?
DAX1 inh-1: 0.3; hgDAF12 agonist: -0.3; ssDAF-12 act: -1.3; FXN GAA850 act: -0.5; DAX1 inh-2: 0.0; hcDAF12 agonist: -0.5

Results for O=C(Nc1ccc(Br)cc1Cl)c1ccc2c(=O)n3c(nc2c1)CCC3 ?
DAX1 inh-1: 5.1*; hgDAF12 agonist: 10.0; ssDAF-12 act: -1.0; FXN GAA850 act: 7.9*; DAX1 inh-2: 1.4; hcDAF12 agonist: -0.3; GAA30 counter: 87.5*; GAA850 confirm: 23.4*; DAX1 conf: 5.2*; SF1 mutant ctr: 2.9*

How did COCC1CCN(C(=O)C2CCC(=O)N(C3CCCC3)C2)CC1 (stereo unspecified) do in these assays?
DAX1 inh-1: 0.3; hgDAF12 agonist: 4.2; ssDAF-12 act: 0.1; FXN GAA850 act: 3.2; DAX1 inh-2: -0.1; hcDAF12 agonist: 4.1

What do the screens show for `O=C(NC1CCCCC1)C(=O)c1c[nH]c2ccccc12`?
DAX1 inh-1: 6.5*; hgDAF12 agonist: 10.3; ssDAF-12 act: -0.6; FXN GAA850 act: 8.3*; DAX1 inh-2: 2.3; hcDAF12 agonist: 2.2; GAA30 counter: 84.9*; GAA850 confirm: 27.7*; DAX1 conf: 8.5*; SF1 mutant ctr: 5.5*

Results for CCc1ccc(/C=N/Nc2ncnc3nc[nH]c23)cc1 ?
DAX1 inh-1: 5.2*; hgDAF12 agonist: 10.9*; ssDAF-12 act: -0.7; FXN GAA850 act: 11.0*; DAX1 inh-2: -0.1; hcDAF12 agonist: 3.2; GAA30 counter: 132.0*; GAA850 confirm: 54.3*; DAX1 conf: 14.1*; SF1 mutant ctr: 1.0
